Screening results from PubChem.
In the library only some 19% were active in any assay of this set; here they are far more common.
DT40 TDP1 CPT: growth inhibition of DT40 Tdp1-/-;hTDP1 cells with camptothecin (screen for TDP1 inhibitors) | AID 686979 | Potency, µM (highest dose often 46.2 µM), inactives show top-dose activity change, negative = growth inhibition, hits mostly inhibitors | chicken DT40 Tdp1-/-;hTDP1 cells + 20 nM CPT, ATP luminescence, 48 h | 420,000 compounds, 12% hits; note: potency is the fitted concentration of half-maximal effect; nearly all actives have a fitted effect of over 55% in size
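Chicken DT40 Tdp1-/- cells complemented with human TDP1, 400 cells/well, exposed to compounds plus 20 nM camptothecin for at least 48 h at 37 C; viability read as ATP content by CellTiter-Glo luminescence.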
HT1080NT lethal: kills 2HG-producing HT-1080-NT fibrosarcoma cells | AID 686970 | Potency, µM (titrated, usually from 46.1 µM), inactives show at the top dose activity, negative = less viability, most hits filed as cytotoxic | HT-1080-NT fibrosarcoma viability, CellTiter-Glo ATP luminescence, 48 h | 360,000 compounds, 1.6% hits;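 note: NT is the 2HG producing partner of a matched IDH1 knockdown line; potency is the fitted concentration of half-maximal effect; 0% = DMSO-treated cells and -100% = media-only wells without cells; nearly all actives have a fitted effect of over 55% in size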
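Viability of the 2HG-overproducing fibrosarcoma line after 48 hours of compound exposure at 37 degrees C was determined by luminescence with CellTiter-Glo, and concentration-effect curves were then fitted and categorized.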
TDP1 cell noCPT: qHTS for Inhibitors of human tyrosyl-DNA phosphodiesterase 1 (TDP1): qHTS in cells in absence of CPT; 420,000 compounds, 15% hits; Potency, µM (doses to about 46.2 µM), for inactives: at the highest dose activity change, negative = growth inhibition, usual class: inhibitors; DT40 Tdp1-/- hTDP1 cells, no CPT, ATP luminescence, 48 h; note: potency is the fitted concentration of half-maximal effect; nearly all actives have a fitted effect of over 55% in size
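Luminescent ATP content (CellTiter-Glo) served as the growth readout. Knockout chicken DT40 cells expressing human TDP1 were exposed to compounds without camptothecin for a minimum 48 hr at 37 °C.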
IL-1B inflam inh: inhibitors of inflammasome signaling (IL-1 beta secretion) | THP-1 LPS/ATP IL-1B secretion, AlphaLISA, 16 h; hits give low values | activity change, % at 57.5 µM | AID 743279 | 360,000 compounds, 4.7% hits; in the data active = activity change below about -50%; inconclusive = mostly about -30% to -49%
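THP-1 cells pretreated 1 hr with compounds (up to 57.5 uM final), then stimulated with LPS (250 ng/mL final) plus ATP (1.25 mM final); secreted IL-1B measured by AlphaLISA after 16 hr, decreased signal indicating inhibition.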
HT1080 IDH1KD tx: HT-1080 IDH1 knockdown cell toxicity (counter line) | HT-1080 IDH1 knockdown viability, ATP luminescence, 48 h | Potency, µM (doses to about 46.1 µM), without a hit: at the top dose activity, negative = toxicity, actives largely listed as cytotoxic | 360,000 compounds, 2% hits | AID 686971;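 note: potency is the fitted concentration of half-maximal effect; 0% = DMSO wells and -100% = cell-free medium wells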
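CellTiter-Glo luminescence after 48 h compound exposure at 37 degrees C of IDH1-knockdown HT-1080 cells in 5% FBS RPMI. %Activity scaled between DMSO wells and cell-free media wells, with curves fitted and assigned curve classes.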
* hit, by the source's call; ? = inconclusive; / = no result given; [ ] = remark or other dose. Unless noted, calls come from the whole dose curve; as a rule, active = well fitted curve in the direction sought with a large enough effect; inconclusive = small, poorly fitted or top-dose-only effect, or another doubt; inactive = no such curve, though single readings can be large; an effect the other way counts as inactive or inconclusive. Unless noted, % is set by controls: 0 for no effect and ±100 for the full control effect.

SMILES	DT40 TDP1 CPT	HT1080NT lethal	TDP1 cell noCPT	IL-1B inflam inh	HT1080 IDH1KD tx
CCC(C)(C)C(=O)Nc1ccc(OC)cc1[N+](=O)[O-]	-14.9%	2.6%[9.24 µM]	-22.6%	-17.1	1.4%
O=C1C(=Cc2ccc(Cl)cc2)Cc2ccccc21	-4.4%	20.3%	-10.9%	16.8	23.1%
CC1=Nc2cc(C(=O)NCCCN3CCN(C)CC3)ccc2Sc2ccc(C)cc21	?	-24.2%	18.4µM*	-2.3	-12.7%
COc1ccc(Cc2c(-c3ccc(F)cc3)nc3ccc(Cl)cn23)c(C)c1	?	-19.7%	?	-0.3	?
Cn1c(=O)c2c(nc(NCc3cccnc3)n2Cc2cccc(C(F)(F)F)c2)n(C)c1=O	18.4µM*	20.6µM*	7.31µM*	-9.6	1.9%[9.24 µM]
CC(C)C[C@H]1CN(CCCC[C@H]2CNC(=O)C(=O)N2CCC2CCCCC2)C(=O)C(=O)N1CC1CCCCC1	16.4µM*	10.6%	18.4µM*	-23.5	1.5%
CCCC[C@@H]1CN=C(N)N1CC(C)(C)C	?	12.5%	23.1µM*	14.5	7.7%
COc1ccc(CCNc2nc3ccccc3c3nc(-c4cccc(C)c4)nn23)cc1OC	?	/	7.31µM*	/	/
COc1ccc2cc(CN(Cc3ccco3)Cc3nnnn3C3CCCCC3)c(=O)[nH]c2c1	25.9µM*	?	?	-51.4*	?
O=C(Cc1nc2ccccc2[nH]1)c1ccc(Cl)cc1	?	-19.2%	?	-98.9*	-6.8%
Nc1cc(S(=O)(=O)Nc2ccccc2Cl)ccc1N1CCOCC1	?	-6.9%	?	11.3	1.4%
CC(=O)Nc1ccc(N2CCCCC2)c(C(=O)Nc2cccc(C)c2)c1	?	-7.1%	9.2µM*	-6.2	?
NS(=O)(=O)c1ccc(N2C(=O)C(=O)/C(=C(/O)c3ccccc3)C2c2ccc(Cl)cc2)cc1 (configuration not stated)	-12.0%	-1.4%	0.8%	14.7	-0.5%
CCNC(=O)C1(C)CCN1CCS(=O)(=O)c1ccc(C)cc1 (configuration not stated)	-7.8%	7.9%	-3.3%	10.0	?
Cc1ccc(CNc2ncnc3onc(C)c23)cc1	16.4µM*	/	14.6µM*	/	/
COC(=O)c1cc2oc(C)cc2n1CC(=O)Nc1ccc(C(C)C)cc1	7.31µM*	/	20.6µM*	/	/
COc1cccc(CNC(=O)c2cnc3sc(N4CCCC4)nn3c2=O)c1OC	3.2%	/	-14.7%	/	/
CCCCC(=O)N1CCN(c2nc(-c3ccc(F)cc3)cs2)CC1	?	-15.0%	?	-16.9	-11.7%
CCOc1ccccc1C(O)C1=CC(=O)c2ccccc2C1=O (configuration not stated)	?	1.7%	?	-8.5	7.9%
Cc1sc2nc(CSCC(=O)Nc3ccc(C(=O)N(C)C)cc3)[nH]c(=O)c2c1C	-3.2%	11.5%	4.1%	-3.1	5.0%
COc1ccc(CNCCCn2cnc(C(=O)Nc3ccc(C)c(C)c3)n2)cc1	?	-7.4%	16.4µM*	-16.8	-11.1%
CCOc1ccc(-c2cc(NC(=O)Nc3cccc(C(C)=O)c3)c(C(=O)OC)s2)cc1	23.1µM*	/	-10.2%	/	/
Cc1cc(C)n(-c2ccc(C(=O)Nc3cccnc3Cl)cc2)n1	?	-5.2%	?	-22.8	2.0%
CC1Cc2ccccc2N1C(=O)CSc1ncc(-c2ccc(F)cc2)n1C (configuration not stated)	?	0.4%	?	-77.3*	-2.7%
O=C(Nc1nc(-c2ccc(S(=O)(=O)N3CCOCC3)cc2)cs1)c1ccccc1	?	?	11.6µM*	?	-19.1%
SMILES	DT40 TDP1 CPT	HT1080NT lethal	TDP1 cell noCPT	IL-1B inflam inh	HT1080 IDH1KD tx
Cn1c(N)c(C(=O)COC(=O)c2cc(C(F)(F)F)nc3ccccc23)c(=O)n(Cc2ccccc2)c1=O	23.1µM*	-3.1%	?	10.8	1.6%
CCc1ccc(N2CN(Cc3ccco3)CNC2=S)cc1	17.8%	13.4%	?	-0.9	15.5%
O=[N+]([O-])c1nn(-c2ccc3c(c2)OCCO3)n(O)c1=NC1CCCCC1	20.6µM*	-15.1%	?	-25.5	-17.6%
O=C(/C=C/c1ccccc1Cl)c1ccc(O)cc1	16.4µM*	-1.6%	14.6µM*	-95.2*	?
COc1ccc(N2C(=O)C(C)(C)C2c2c(O)ccc3ccccc23)cc1 (configuration not stated)	20.6µM*	-9.5%	16.4µM*	-25.6	-29.2%
O=C(COc1ccccc1F)Nc1nnc(S(=O)(=O)N2CCCCCC2)s1	-28.2%	/	-9.6%	/	/
COc1ccccc1NC(=O)Nc1nc(C(N)C(C)C)cs1 (configuration not stated)	?	?	20.6µM*	-26.8	?
Cc1ccc(-n2c(C)cc(=O)cc2C)cc1[N+](=O)[O-]	-14.3%	18.9%	-21.2%	-19.0	0.3%
O=C(Oc1ccc(Cl)c2cccnc12)c1cccc([N+](=O)[O-])c1	1.3µM*	-10.2%	0.92µM*	-18.0	-1.4%
CCN(CC)S(=O)(=O)c1ccc(C)c(NC(=O)COc2ccc3c(C)cc(=O)oc3c2)c1	?	9.9%	?	19.6	10.2%
Cc1cccc(OCc2ccc(C(=O)N3CCOCC3)o2)c1	-2.1%	-0.8%	-25.7%	-1.8	-8.9%
CN(Cc1nccn1C)C(=O)c1ccc2nc(Cc3ccccc3F)oc2c1	-3.5%	6.7%	18.3%	4.0	10.7%
CS(=O)(=O)N(CC(=O)N1CCN(c2cccc(Cl)c2)CC1)c1cccc(F)c1	?	-6.4%	16.4µM*	-18.1	-0.6%
C#CCOCCOCCOCCNc1nc(N2CCN(C(=O)CCCCCCCCCCNC(=O)[C@H](CO)n3cc(CCCSC)nn3)CC2)nc(N2CCN(C(=O)CCCCCCCCCCNC(=O)[C@H](CCCCN)n3cc(CCO)nn3)CC2)n1	?	-10.0%	?	-60.9*	-16.5%
O=C(N/N=C/c1ccccc1OC(=O)c1ccc2c(c1)OCO2)c1cccc(F)c1	1.16µM*	?	1.3µM*	121.6	?
C[C@H]1CCC[C@]2(C)C[C@H]3OC(=O)C(CN4CCCCCC4)[C@H]3C=C12 (some centres not stated)	?	16.4µM*	?	-98.1*	?
CC(C)C(C)(C#N)NC(=O)CN1C(=O)NC2(CCCc3ccccc32)C1=O (configuration not stated)	-7.9%	0.3%	13.1%	31.0	2.5%
CCC1CCCCN1C(=O)COC(=O)c1cc(C)nc2ccccc12 (configuration not stated)	?	-2.0%[9.24 µM]	-10.8%	26.2	-1.6%
